Compound activity deposited in PubChem by University of Kansas High Throughput Screening Laboratory.
Compounds with a hit are over-represented: about 3.5% of the library has one in this group of screens.
Pf apPOL block – Pf-apPOL DNA polymerase inhibition; Recombinant Pf-apPOL, molecular beacon fluorescence, 1.5 h; inhibition, % at 10 µM; 210,000 compounds, 0.25% hits
mHTT CaM bind – mHTT-calmodulin interaction abrogation; inhibition, % at 15 µM; AlphaScreen His-mHTT/GST-CaM binding, luminescence; 190,000 compounds, 3.6% hits
Large screens that a line does not name were inactive. Cut-off read from the data, not from the text of the source: active = inhibition above about 50%; inactive = the rest.

O=C(Nc1cc(Cl)cc(Cl)c1)N1CCCN(Cc2ccccc2)CC1	none (no result: mHTT CaM bind)
COc1ccc(O)c(C(=O)C=Cc2ccc3c(c2)OCCCO3)c1	mHTT CaM bind 80
COc1ccc(-n2nc(C(=O)NCC(=O)NC3CCCCC3)c3ccccc3c2=O)cc1OC	none
CCOc1cc(/C=C2/SC(=Nc3ccccc3)NC2=O)ccc1O	none
Cc1cc(C2CCCN2C(=O)Nc2ccc(Br)cc2F)no1 (stereo unspecified)	none
O=C(COc1ccccc1)NCCNc1ccc(Nc2ccccn2)nn1	mHTT CaM bind 87
CC(C)c1nnc2ccc(NC(=O)Nc3ccccc3)cn12	none
C=CCOc1ccccc1CNc1ccccc1F	none
COc1ccccc1NC(=O)CSc1nc2c(cnn2-c2cccc(C)c2)c(=O)[nH]1	none
COc1cc(OC)cc(C(=O)N2CCC3(C2)NCc2ccccc2NC3=NC(C)(C)C)c1 (stereo unspecified)	none
CCOc1ccccc1NC(=O)c1ccccc1Cl	none
O=C(Nc1nnc(C2CC(=O)N(c3ccc(F)cc3)C2)o1)c1ccccc1F (stereo unspecified)	mHTT CaM bind 61
NC(=O)c1cc([N+](=O)[O-])ccc1N1CCCCCC1	none
CC1=C(C(=O)Nc2cccc(C(F)(F)F)c2)C(c2ccccc2)C2=C(CCCC2=O)N1 (stereo unspecified)	none
COc1cccc(C2=NN(C(=O)CN3CCCCC3)C(c3ccccc3C)C2)c1 (stereo unspecified)	mHTT CaM bind 61
COc1ccc(C(Nc2cccc(C)n2)c2ccc3cccnc3c2O)cc1 (stereo unspecified)	mHTT CaM bind 100
Cc1cccc(NC(c2ccccc2[N+](=O)[O-])c2ccc3ccc(C)nc3c2O)n1 (stereo unspecified)	mHTT CaM bind 75
Cc1cc2c(N3CCC(C(=O)Nc4ccc(C)c(F)c4)CC3)nccc2s1	none
COc1ccc(N2CC(c3nnc(NC(=O)Cc4cccs4)o3)CC2=O)cc1 (stereo unspecified)	mHTT CaM bind 65.5
O=C(c1ccco1)N1CCCC2(CC(c3ccc(Cl)cc3)=CO2)C1 (stereo unspecified)	none
O=C(NCCNc1ccc(Nc2ccccn2)nn1)Nc1ccc(F)c(Cl)c1	mHTT CaM bind 100
CCC(=O)NCCc1csc(C2CCCN(C(=O)c3ccc4ccccc4n3)C2)n1 (stereo unspecified)	none
COc1ccc(-c2cc([C@H]3[C@@H]4C=CCC[C@@]4(C)C(=O)N3Cc3ccccc3)ccc2F)cc1OC	none
Cc1ccc(C=C2Oc3c(ccc4c3CN(Cc3ccccn3)CO4)C2=O)o1	mHTT CaM bind 100.2
COC[C@H]1CCCN1c1ccc2c(c1)O[C@H](COCc1ccccc1)CN([C@@H](C)c1ccccc1)S2(=O)=O	none
Fc1ccccc1Oc1cc(N2CCN(C3CCCC3)CC2)ncn1	none
COCCNC(=O)Cc1ccc(NC(=O)Cc2ccc(Cl)cc2)cc1	none
Nc1nnc(CCC(=O)O)s1	none (no result: Pf apPOL block)
COc1ccc(NC(=O)c2ccccc2-c2ccccc2C(=O)O)c(OC)c1	none
CCN(CC)c1ccc(/C=C2/C(=O)N(c3ccccc3)N=C2C)cc1	mHTT CaM bind 65.0
CCN1c2cc(C)ccc2-n2cccc2C12CCN(C(=O)Nc1cccc(OC)c1)CC2	mHTT CaM bind 56
CCCC(=O)N(c1ccccc1)C1CC(C)Nc2ccccc21 (stereo unspecified)	mHTT CaM bind 54.2
COCCN1C(=O)C(=O)C(=C(O)c2ccc(Cl)cc2)C1c1ccc(C)cc1 (stereo unspecified)	none
c1ccc(N=c2scc(-c3ccccc3)n2CCN2CCOCC2)cc1	none
CN(C)c1ccc(Nc2nc(-c3ccncc3)cs2)cc1	none
COc1ccc(C2(CNC(=O)c3ccc(OC)c([N+](=O)[O-])c3)CCCC2)cc1OC	none
COc1cc(/C=C2\SC(=Nc3ccccc3)NC2=O)cc(OC)c1O	mHTT CaM bind 74
O=C1CC(C(=O)Nc2ccccc2Cl)N=C(Nc2nc3ccccc3s2)N1 (stereo unspecified)	none
Cc1cccc(NS(=O)(=O)c2ccc(Cl)cc2)n1	none
Cc1ccc2nc(-c3cc(N=Cc4cccc([N+](=O)[O-])c4)ccc3O)[nH]c2c1	mHTT CaM bind 55
Cc1nc(C)c(-c2ccc(SCC(=O)c3ccc([N+](=O)[O-])cc3)nn2)s1	none
N=C1S/C(=C\c2ccc(-c3cccc(Cl)c3)o2)C(=O)N1c1nccs1	mHTT CaM bind 57.0
C=CCN1C(=O)/C(=C2\SC(N3CC(C)OC(C)C3)=NC2=O)c2cc(Br)ccc21 (stereo unspecified)	mHTT CaM bind 54 (no result: Pf apPOL block)
CCOc1cc(-c2ccc(OC)c(OC)c2)cc(=O)c2c(C)oc(C)c12	none
COc1cccc2c1OC1(CCCCC1)N1N=C(c3ccccc3)CC21 (stereo unspecified)	none
CCNc1nc(NCC)nc(OCCNS(=O)(=O)c2cc(C)ccc2C)n1	Pf apPOL block 89
COc1ccc(C(=O)CSc2nnc(-c3ccco3)n2-c2ccccc2)cc1	none
CCC1=NN(C(=O)c2ccc(C)cc2)C(O)(c2ccc(Br)cc2)C1 (stereo unspecified)	mHTT CaM bind 70.0
